Six1-Eya2 inh: Six1/Eya2 interaction inhibition; Q15475+O00167; AlphaScreen GST-Six1/His-Eya2 binding, biochemical; stronger effect = lower value; activity change, % (concentration not given with the values); hit rate 0.56% among 360,000; AID 651725; in the data active = activity change below about -65%; inconclusive = mostly about -30% to -63%
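Homogeneous AlphaScreen proximity assay pairing GST-Six1 with His-tagged Eya2 (added as 5X mix: 250 nM and 500 nM) in 50 mM Tris pH 8.0, 300 mM NaCl, 1 mM TCEP. Glutathione donor and nickel acceptor beads; 1 h, 37 °C, dark.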
DT40 TDP1 no CPT: qHTS for Inhibitors of human tyrosyl-DNA phosphodiesterase 1 (TDP1): qHTS in cells in absence of CPT; DT40 Tdp1-/- hTDP1 cells, no CPT, ATP luminescence, 48 h; Potency, µM (highest dose often 46.2 µM), hits mostly inhibitors; hit rate 15% among 420,000; note: nearly all actives have a fitted effect of over 55% in size
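Chicken DT40 Tdp1-/- cells complemented with human TDP1, screened without camptothecin (DMSO vehicle only), 400 cells/well. Compounds pin-transferred, cells incubated at 37 °C for at least 48 hr. Growth read as ATP-dependent luminescence (CellTiter-Glo, 30 min at RT).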
IL-1B inflam inh: inflammasome signaling inhibition, IL-1 beta readout | hit rate 4.7% among 360,000 | THP-1 LPS/ATP IL-1B secretion, AlphaLISA, 16 h; stronger effect = lower value | activity change, % at 57.5 µM; in the data active = activity change below about -50%; inconclusive = mostly about -30% to -49%
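Secreted IL-1B measured by AlphaLISA bead assay after 16 h compound exposure of THP-1 cells; compounds (final up to 57.5 uM) added 1 h before LPS (250 ng/mL) and ATP (1.25 mM) stimulation; lower signal means less secretion.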
CtBP-E1A inh: inhibitors of CtBP/E1A interaction. AlphaScreen GST-E1A/His-CtBP binding, 1536-well; stronger effect = lower value. activity change, % (no concentration beside the values). hit rate 0.49% among 340,000; in the data active = activity change below about -65%; inconclusive = mostly about -30% to -63%
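GST-E1A and His-tagged CtBP (125 nM each as 5X stock) were preincubated with pin-transferred compound for 2 h at 37 °C in the dark, then glutathione donor and nickel acceptor beads were added for 1 h before AlphaScreen reading.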
TDP1 block: blocks human tyrosyl-DNA phosphodiesterase 1 | hit rate 0.28% among 350,000 | Q9NUW8 | Potency, µM (highest dose often 130 µM), hits mostly inhibitors | recombinant TDP1, AlphaScreen DNA substrate cleavage; note: nearly all actives have a fitted effect of over 40% in size
Target sequence (Q9NUW8 whole entry, looked up): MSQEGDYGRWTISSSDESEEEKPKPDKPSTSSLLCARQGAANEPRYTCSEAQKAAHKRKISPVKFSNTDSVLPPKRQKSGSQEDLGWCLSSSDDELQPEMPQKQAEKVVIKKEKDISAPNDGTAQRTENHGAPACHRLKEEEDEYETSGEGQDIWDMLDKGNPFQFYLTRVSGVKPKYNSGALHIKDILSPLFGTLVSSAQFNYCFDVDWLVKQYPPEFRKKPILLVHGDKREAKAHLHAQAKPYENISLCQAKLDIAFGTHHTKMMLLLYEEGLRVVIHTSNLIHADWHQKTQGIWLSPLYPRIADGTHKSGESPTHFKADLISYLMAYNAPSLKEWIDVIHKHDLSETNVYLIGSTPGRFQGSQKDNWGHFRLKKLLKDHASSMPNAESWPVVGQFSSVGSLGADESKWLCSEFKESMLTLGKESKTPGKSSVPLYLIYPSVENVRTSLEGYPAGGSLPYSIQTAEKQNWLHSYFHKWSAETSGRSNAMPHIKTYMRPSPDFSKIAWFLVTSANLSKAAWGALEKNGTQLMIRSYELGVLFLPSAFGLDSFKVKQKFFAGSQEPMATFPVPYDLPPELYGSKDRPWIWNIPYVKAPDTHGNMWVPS
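AlphaScreen read-out: signal falls as enzyme removes the 3' tyrosine-FITC from a 5'-biotinylated DNA oligo (15 nM, 5 min, RT). Enzyme was E. coli-made recombinant Tdp1 at 1 nM, exposed to compound for 15 min beforehand; beads 10 ug/ml, 10 min.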
DT40 TDP1 CPT: DT40-hTDP1 cell growth loss with CPT | chicken DT40 Tdp1-/-;hTDP1 cells + 20 nM CPT, ATP luminescence, 48 h | Potency, µM (titrated, usually from 46.2 µM), actives largely listed as inhibitors | hit rate 12% among 420,000 | AID 686979; note: nearly all actives have a fitted effect of over 55% in size
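Chicken DT40 Tdp1-/- cells complemented with human TDP1, 400 cells/well, exposed to compounds plus 20 nM camptothecin for at least 48 h at 37 C; viability read as ATP content by CellTiter-Glo luminescence.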
Large screens that a line does not name were inactive. Sampled rows, rich in hits. Any-hit rate of the full collection: about 18%. Unless noted, calls come from the whole dose curve; as a rule, active = well fitted curve in the direction sought with a large enough effect; inconclusive = small, poorly fitted or top-dose-only effect, or another doubt; inactive = no such curve, though single readings can be large; an effect the other way counts as inactive or inconclusive.

Cc1oc(C)c2c(=O)ccc3c(c12)OC(N)=C(C#N)C3c1ccccc1 (stereo not given)	DT40 TDP1 no CPT inconclusive, DT40 TDP1 CPT inconclusive
Cc1ccc(NC(=O)N2CCN(C(=O)c3ccco3)CC2)cc1Cl	DT40 TDP1 no CPT inconclusive
CC(=O)N1CCN(CCS(=O)(=O)c2cc(Cl)ccc2Cl)CC1	DT40 TDP1 no CPT inconclusive, IL-1B inflam inh -65, DT40 TDP1 CPT inconclusive
CCOC(=O)Cn1nnnc1CN(CCc1ccccc1)Cc1cc2cc(CC)ccc2[nH]c1=O	DT40 TDP1 no CPT inconclusive, DT40 TDP1 CPT 18µM
COC(=O)COc1cccc2c(=O)n(CC(=O)NCCc3ccccc3)ccc12	none
O=C(CCNS(=O)(=O)c1ccc2c(c1)CCN2C(=O)C1CC1)Nc1ccc(OC(F)(F)F)cc1	DT40 TDP1 no CPT inconclusive, DT40 TDP1 CPT inconclusive (no result: Six1-Eya2 inh, IL-1B inflam inh, CtBP-E1A inh)
Cc1ccc(/C=C\c2nccc3c2[nH]c2ccccc23)cc1	DT40 TDP1 no CPT inconclusive, DT40 TDP1 CPT inconclusive
COc1ccc(S(=O)(=O)N(CCO)c2ccccc2CN(C)C/C=C/c2ccc(Cl)cc2)cc1	DT40 TDP1 no CPT 15µM, DT40 TDP1 CPT 12µM (no result: Six1-Eya2 inh, IL-1B inflam inh, CtBP-E1A inh)
O=S(=O)(NC1c2cccc3cccc(c23)C1Sc1ncccn1)c1ccc(Cl)cc1 (stereo not given)	DT40 TDP1 no CPT inconclusive, DT40 TDP1 CPT inconclusive
COc1cccc(CC(=O)NNC(=O)CN(C)S(=O)(=O)c2ccc(C)cc2)c1	none
O=C(NCCc1ccccc1)c1ccc2c(c1)N(Cc1ccc(Cl)cc1)C(=O)c1ccccc1S2(=O)=O	DT40 TDP1 no CPT 23.1µM, DT40 TDP1 CPT 14.6µM (no result: Six1-Eya2 inh, IL-1B inflam inh, CtBP-E1A inh)
FC(F)(F)c1ccccc1-c1nc(N2CCOCC2)c2ccccc2n1	none (no result: Six1-Eya2 inh, IL-1B inflam inh, CtBP-E1A inh, TDP1 block)
Cc1nc(NC(=O)c2cc3c(C)nn(-c4ccccc4)c3s2)sc1C(=O)Nc1ccccc1	DT40 TDP1 no CPT 21µM, DT40 TDP1 CPT inconclusive
CS(=O)(=O)c1ccc2nc(NC(=O)CCS(=O)(=O)c3ccccc3)sc2c1	DT40 TDP1 no CPT 5.17µM, IL-1B inflam inh -92.8, DT40 TDP1 CPT 5.17µM
CN(C)C1=NC[C@H](Cc2ccccc2)N1CCCCc1ccccc1	DT40 TDP1 no CPT 20.6µM, IL-1B inflam inh inconclusive, DT40 TDP1 CPT inconclusive
COCCNC(=O)CSc1nc2ccccc2c(=O)n1-c1cccc(OC)c1	none
COC(=O)CN(Cc1ccco1)S(=O)(=O)c1ccccc1	none
Cc1cccc(NC(=O)COc2ccccc2C(=O)NC(C)c2ccccc2)c1 (stereo not given)	DT40 TDP1 no CPT 29µM, DT40 TDP1 CPT inconclusive
O=C(N/N=C/c1cc(O)ccc1Br)c1cccnc1	Six1-Eya2 inh -91.0, DT40 TDP1 no CPT 2.91µM, CtBP-E1A inh -92.7, DT40 TDP1 CPT 5.8µM (no result: TDP1 block)
COc1cc(/C=C2\C(=O)N(c3ccccc3)N=C2C)ccc1Oc1ccc([N+](=O)[O-])cc1[N+](=O)[O-]	DT40 TDP1 no CPT 18µM, IL-1B inflam inh inconclusive, DT40 TDP1 CPT 16µM
CCOc1cc(CNC2CCCC2)cc(Cl)c1OCc1ccc(F)cc1	DT40 TDP1 no CPT 23µM, IL-1B inflam inh -80, DT40 TDP1 CPT 15µM
O=C(CSc1nc2ccccc2c(=O)n1CCCN1CCOCC1)Nc1ccccc1OC(F)F	DT40 TDP1 no CPT 21µM, DT40 TDP1 CPT 18µM
Cc1nc(C)c(/C(O)=C/c2nc3ccc([N+](=O)[O-])cc3oc2=O)o1	none (no result: Six1-Eya2 inh, DT40 TDP1 no CPT, IL-1B inflam inh, CtBP-E1A inh, DT40 TDP1 CPT)
CCCCN(CCCNC(=O)c1c(C)cc(=O)oc1C)c1ccccc1	DT40 TDP1 no CPT inconclusive, DT40 TDP1 CPT inconclusive
CCOC(=O)c1cccnc1SCC(=O)N(CC)c1cccc(C)c1	DT40 TDP1 no CPT inconclusive, DT40 TDP1 CPT 23µM
O=C(Cn1cc(SCc2ccc(Cl)cc2)c2ccccc21)N1CCOCC1	DT40 TDP1 no CPT 21µM, DT40 TDP1 CPT inconclusive
COc1ccc(/C=N/NC(=O)c2cccnc2)cc1CN1CCc2ccccc2C1	DT40 TDP1 no CPT inconclusive, DT40 TDP1 CPT inconclusive
O=C(NCc1ccc(Cl)cc1)C(=O)NCC1OCCN1S(=O)(=O)c1cccs1 (stereo not given)	none
CCOC(=O)COc1ccccc1/C=C\[N+](=O)[O-]	DT40 TDP1 no CPT 1.6µM, IL-1B inflam inh -100, DT40 TDP1 CPT 2.6µM
CCOc1ccc(C(C)NC(=S)NCc2ccc(Cl)cc2)cc1 (stereo not given)	DT40 TDP1 no CPT inconclusive, DT40 TDP1 CPT inconclusive
COc1ccc(C(=O)CN2CCN(c3ccc(F)cc3)CC2)cc1	none (no result: CtBP-E1A inh, TDP1 block)
Cc1ccc(C(=O)NCCn2ccc3ccccc32)cc1[N+](=O)[O-]	DT40 TDP1 no CPT 8.2µM, IL-1B inflam inh inconclusive, DT40 TDP1 CPT 13µM
COc1ccc(COc2cc(-c3cccc(OC)c3)nc3ccc(NC(=O)C(C)C)cc23)cc1	DT40 TDP1 no CPT 4.6µM, DT40 TDP1 CPT 4.6µM
CCCNC(=O)C1(C)CCN(C(=O)COCc2ccccc2)C1 (stereo not given)	IL-1B inflam inh -56.1 (no result: TDP1 block)
O=C(NC(=S)Nc1ccc(S(=O)(=O)N2CCCC2)cc1)c1cccs1	DT40 TDP1 no CPT inconclusive, DT40 TDP1 CPT inconclusive
O=C1CN(C(=O)COC(=O)c2cc(Cl)ccc2[N+](=O)[O-])c2ccccc2N1	DT40 TDP1 no CPT inconclusive (no result: TDP1 block)
Cc1ccc(Cl)cc1N1C(=O)CC(Sc2ccccc2N)C1=O (stereo not given)	none (no result: TDP1 block)
CN(C)c1ccc(-c2noc(C3CC(=O)N(c4ccc5c(c4)OCCO5)C3)n2)cc1 (stereo not given)	DT40 TDP1 no CPT 2.9µM, DT40 TDP1 CPT 4.6µM (no result: Six1-Eya2 inh, IL-1B inflam inh, CtBP-E1A inh)
O=C(Nc1ccc2c(c1)OCCO2)C1c2ccccc2OCC(=O)N1C1CC1 (stereo not given)	none (no result: TDP1 block)
C#Cc1ccc(CN2CCC(N3CCC(C(=O)NCc4ccccn4)CC3)CC2)cc1	none
